{"source": "PubChem BioAssay AID1468", "about": "(National Center for Advancing Translational Sciences (NCATS), 2008)", "note": "The whole screen tested about 280,000 compounds, of which about 1,100 (0.39%) were called active. Not shown: some 7% with an inconclusive outcome. This is one part of a sample in which actives are shown more often than they occur. Calls come from the whole dose curve; as a rule, active = well fitted inhibition curve with a large enough effect; inconclusive = small, poorly fitted or top-dose-only effect, or effect the other way; inactive = flat fitted curve, though single readings scatter. % is set by controls: 0 for no effect and ±100 for the full control effect; potency is the fitted concentration of half-maximal effect."}
{"molecular_target": "Microtubule-associated protein tau (Homo sapiens) (UniProt P10636)", "sequence (P10636 561-689 P618L limits assumed)": "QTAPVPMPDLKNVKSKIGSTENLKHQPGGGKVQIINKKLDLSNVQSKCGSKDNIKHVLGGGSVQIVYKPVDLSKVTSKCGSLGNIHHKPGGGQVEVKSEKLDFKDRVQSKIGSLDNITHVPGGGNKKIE", "assay": "qHTS for Inhibitors of Tau Fibril Formation, Fluorescence Polarization; note: nearly all actives have a fitted effect of over 55% in size", "settings": "K18 P301L tau heparin fibrillization, Alexa594 FP, 6 h; series mostly up to 57.7 µM; activity, negative = inhibition: at the top concentration", "excerpt": "NIH Molecular Libraries Probe Production Network [MLPCN]\nNIH Chemical Genomics Center [NCGC]\nAssay Provider: Carlo Ballatore, University of Pennsylvania\nThe microtubule-associated protein tau is an abundant protein in the axons of neurons that stabilizes microtubules. With its ability to modulate microtubule dynamics, tau contributes directly or indirectly, to key structural and regulatory cellular functions. Particularly important is the influence tau exerts on axonal transport, which allows signaling molecules, trophic factors and other essential cellular constituents to travel along the axons. Under pathological conditions, tau becomes sequestered into insoluble aggregates called neurofibrillary tangles. This phenomenon is believed to have pathological consequences by promoting axonal transport deficits that ultimately lead to synaptic dysfunction and neuronal loss. To identify inhibitors of tau aggregation, a heparin-induced tau fibril formation assay was used that employed a recombinantly expressed fragment of tau, K18 (Q242-E372), bearing a P301L mutation (Gustke et al. 1994; Hong et al. 1998).\nGustke, N., B. Trinczek, et al. (1994). \"Domains of tau protein and interactions with microtubules.\" Biochemistry 33(32): 9511-22.\nHong, M., V. Zhukareva, et al. (1998).\nLi, W. and V. M. Lee (2006). \"Characterization of two VQIXXK motifs for tau fibrillization in vitro.\" Biochemistry 45(51): 15692-701.\nvon Bergen, M., S. Barghorn, et al. (2001). \"Mutations of tau protein in frontotemporal dementia promote aggregation of paired helical filaments by enhancing local beta-structure.\" J Biol Chem 276(51): 48165-74.\nNCGC Assay Protocol Summary:\nFor screening, 2 uL/well human K18 P301L (15 uM unlabeled and 0.24 uM Alexa 594-labeled tau final concentrations) in reagent buffer (100 mM sodium acetate pH 7) was dispensed into black solid 1536-well plates (Grenier) using a solenoid-based dispenser. Following transfer of 23 nL compound or DMSO vehicle by a pin tool, 2 uL/well heparin (20 uM final concentration) in reagent buffer was added and the plate centrifuged 15 s at 1000 RPM. Plates were incubated 6 hr at 37 C and then 1 uL/well ThT (30 uM final concentration) was added. After a 1 hr ambient incubation, the plates were read by an Envision (Perkin Elmer) to monitor Alexa 594 FP (555 nm excitation and 632 nm emission).\nKeywords: NIH Roadmap, MLPCN, MLI, MLSMR, NCGC, qHTS, tau, tauopathies, Alzheimer's disease, fibril, neurodegeneration, aggregation"}
{"smiles": "CC(C)Cn1c(=O)c2ccccc2n2c(-c3cccc(Cl)c3)nnc12", "activity, negative = inhibition": "3.1% (inactive)"}
{"smiles": "Cc1cccc(NC(=O)CSc2nc3c([nH]c4ccccc43)c(=O)n2-c2cc(C)cc(C)c2)c1", "activity, negative = inhibition": "2.58% (inactive)"}
{"smiles": "COc1ccc(S(=O)(=O)NC(C)C)cc1C(=O)NC1CCCCC1", "activity, negative = inhibition": "5.06% (inactive)"}
{"smiles": "O=c1[nH]c2ccccc2n2c(-c3ccccc3)nnc12", "Potency": "14.1 µM (active)"}
{"smiles": "CN(c1ccccc1)c1nc(N)c([N+](=O)[O-])c(NCc2ccco2)n1", "activity, negative = inhibition": "-3.58% (inactive)"}
{"smiles": "COc1cc(/C=N/NC(=O)c2ccccc2)ccc1OS(=O)(=O)c1ccccc1", "Potency": "35.5 µM (active)"}
{"smiles": "COc1ccc(-c2cn3nc(N4CCCC(C(=O)NCCCOC(C)C)C4)sc3n2)cc1", "note": "(configuration not stated)", "activity, negative = inhibition": "12.2% (inactive)"}
{"smiles": "CCc1ccc(CN(Cc2ccco2)C(=O)COc2ccc(Cl)c(C)c2)cc1", "activity, negative = inhibition": "-0.51% (inactive)"}
{"smiles": "Cc1cc(C)c2oc(C(=O)Nc3ccc(S(=O)(=O)N(C)c4ccccc4)cc3)cc(=O)c2c1", "activity, negative = inhibition": "-8.97% (inactive)"}
{"smiles": "O=C(Nc1ccc2ccccc2c1)Nc1ccc2snnc2c1", "Potency": "11.2 µM (active)"}
{"smiles": "CSc1nc(Nc2ccc(F)cc2)cc(-c2ccccc2)n1", "Potency": "15.8 µM (active)"}
{"smiles": "Cc1ccnc(-n2sc3ccccc3c2=O)n1", "Potency": "25.1 µM (active)"}
{"smiles": "Cc1ccc(-c2nc3ccccc3[nH]c2=O)cc1", "activity, negative = inhibition": "-0.895% (inactive)"}
{"smiles": "COc1ccc2c(Sc3ccc(C)cc3)c(C(=O)NC(C)c3ccccc3)[nH]c2c1", "note": "(configuration not stated)", "activity, negative = inhibition": "1.38% (inactive)"}
{"smiles": "Oc1ccc2ccccc2c1C=Nc1ccccc1", "activity, negative = inhibition": "-3.62% (inactive)"}
{"smiles": "CC1CCC(NS(=O)(=O)c2ccc3c(c2)n(C)c(=O)c(=O)n3C)CC1", "note": "(configuration not stated)", "activity, negative = inhibition": "-2.24% (inactive)"}
{"smiles": "CC1CN(C(=O)N2CCC(C(=O)NCc3ccco3)CC2)c2cc(Cl)ccc2O1", "note": "(configuration not stated)", "activity, negative = inhibition": "-17% (inactive)"}
{"smiles": "Fc1ccc(C(Nc2ccc(Cl)c(C(F)(F)F)c2)c2nnc(-c3ccccc3)o2)cc1", "note": "(configuration not stated)", "activity, negative = inhibition": "-9.8% (inactive)"}
{"smiles": "Cc1ccc2oc3c(c(=O)c2c1)C(c1ccc([N+](=O)[O-])cc1)N(CCCN1CCOCC1)C3=O", "note": "(configuration not stated)", "activity, negative = inhibition": "-14.4% (inactive)"}
{"smiles": "O=[N+]([O-])c1ccc(N=Cc2c(O)ccc3ccccc23)cc1", "activity, negative = inhibition": "-5.84% (inactive)"}
{"smiles": "Cc1ccc(Cn2c(=O)n(CCCC(=O)NCc3ccccc3Cl)c(=O)c3ccccc32)cc1", "activity, negative = inhibition": "-9.9% (inactive)"}
{"smiles": "O=C(CCCn1c(=O)c2cccn2c2cccnc21)NCc1ccc(F)cc1", "activity, negative = inhibition": "-10.2% (inactive)"}
{"smiles": "COc1cc2c(=O)c(S(=O)(=O)c3ccc(C(C)C)cc3)cn(Cc3ccccc3C)c2cc1OC", "activity, negative = inhibition": "-6.3% (inactive)"}
{"smiles": "Cc1cccc(NC(=O)Cn2nc(-c3ccc(Cl)cc3)c3ccccc3c2=O)c1", "activity, negative = inhibition": "-11.8% (inactive)"}
{"smiles": "Cc1ccc(-c2nnc(SCC(=O)NCc3ccccc3)nc2-c2ccc(C)cc2)cc1", "activity, negative = inhibition": "-2.83% (inactive)"}
{"smiles": "O=C(NCCOc1ccccc1F)Nc1ccc(Br)cc1", "activity, negative = inhibition": "-10.5% (inactive)"}
{"smiles": "O=C(CSc1nnnn1-c1ccc(O)cc1)c1ccc(F)cc1", "activity, negative = inhibition": "-6.29% (inactive)"}
{"smiles": "COCC(=O)Nc1nnc(COc2ccccc2)s1", "activity, negative = inhibition": "8.93% (inactive)"}
{"smiles": "Cc1ccc(N(C)C(=O)C2CCN(S(=O)(=O)c3ccc4c(c3)CCCN4C(=O)C3CCC3)CC2)cc1", "activity, negative = inhibition": "3.78% (inactive)"}
{"smiles": "O=C(CNS(=O)(=O)c1cccs1)N1CCN(c2ccccc2Cl)CC1", "activity, negative = inhibition": "-6.87% (inactive)"}
{"smiles": "Brc1ccc(CSc2ccc(-c3ccco3)nn2)cc1", "activity, negative = inhibition": "-0.453% (inactive)"}
{"smiles": "O=c1c(O)c(Br)ccc2c(Br)c(O)c(O)c(O)c12", "Potency": "10 µM (active)"}
{"smiles": "CCN(CC)c1ccc(/C=N/Nc2nc(C)cc(C)n2)c(O)c1", "activity, negative = inhibition": "3.84% (inactive)"}
{"smiles": "CCN(CC)CCNC(=O)c1cc2c(=O)oc3ccc(C)cc3c2s1", "activity, negative = inhibition": "-3% (inactive)"}
{"smiles": "CCN(CC(=O)NCCc1ccccc1)S(=O)(=O)c1ccccc1", "activity, negative = inhibition": "-6.4% (inactive)"}
{"smiles": "Cc1cc(C)c2oc(C(=O)Nc3c(C(=O)Nc4ccccc4)oc4ccccc34)cc(=O)c2c1", "activity, negative = inhibition": "-9.93% (inactive)"}
{"smiles": "COc1ccc(OC)c2sc(N3CCN(C(=O)C4COc5ccccc5O4)CC3)nc12", "note": "(configuration not stated)", "activity, negative = inhibition": "-6.25% (inactive)"}
{"smiles": "COCCn1c(SCC(=O)c2cc(C)ccc2C)nc2cc(C(=O)NC3CCCC3)ccc2c1=O", "activity, negative = inhibition": "5.5% (inactive)"}
{"smiles": "O=C(NCC(c1cccnc1)N1CCc2ccccc21)c1cccc(C(F)(F)F)c1", "note": "(configuration not stated)", "activity, negative = inhibition": "0.0255% (inactive)"}
{"smiles": "O=C(CCN1C(=O)/C(=C/c2cccs2)SC1=S)NNC(=O)c1cccc(O)c1", "Potency": "35.5 µM (active)"}
{"smiles": "CCOC(=O)N1CCc2c(sc3c2c(=O)n(-c2ccc(CC)cc2)c(=O)n3C)C1", "activity, negative = inhibition": "-1.85% (inactive)"}
{"smiles": "CC(C)(C)c1nnc(NC(=O)C2c3ccccc3Oc3ccccc32)s1", "Potency": "15.8 µM (active)"}
{"smiles": "CC(C)c1ccc(NS(=O)(=O)c2ccc3[nH]cc(C(=O)NC4CCCC4)c(=O)c3c2)cc1", "Potency": "11.2 µM (active)"}
{"smiles": "CCOc1ccc(CNC(=O)c2cc(-c3ccc(Cl)s3)nc3ccccc23)cc1", "activity, negative = inhibition": "-1.48% (inactive)"}
{"smiles": "O=C(Nc1nnc(SCc2ccccc2)s1)c1ccco1", "activity, negative = inhibition": "-10.1% (inactive)"}
{"smiles": "COc1ccc(Nc2nc(Cl)nc(NCc3ccco3)n2)cc1", "activity, negative = inhibition": "-4.68% (inactive)"}
{"smiles": "COc1ccc(NS(=O)(=O)c2ccc(Oc3c(C#N)cccc3C#N)cc2)cc1", "activity, negative = inhibition": "-8.14% (inactive)"}
{"smiles": "COc1ccc(OC)c(CNC(=O)Cn2nc(C)c3c(C)n(-c4ccccc4)nc3c2=O)c1", "activity, negative = inhibition": "-0.531% (inactive)"}
{"smiles": "Cc1cccc2nc(-c3ccc(Cl)s3)c(Nc3ccc4c(c3)OCCO4)n12", "activity, negative = inhibition": "15.1% (inactive)"}
{"smiles": "O=C(CSc1nc(-c2cccc(F)c2)[nH]c1-c1ccccc1)Nc1ccc2c(c1)OCO2", "activity, negative = inhibition": "-13.5% (inactive)"}
{"smiles": "Cc1c(C(=O)N2CCCC2)oc2c1-c1nn(CC(=O)NCc3ccc(OC(C)C)cc3)cc1CC2", "activity, negative = inhibition": "9.67% (inactive)"}
{"smiles": "COc1ccc2c(c1)c(N1CCCC1=O)c(C(=O)Nc1ccccc1C(F)(F)F)n2C", "activity, negative = inhibition": "2.44% (inactive)"}
